Holding throughout (test): NCI-60 one-dose screen, 48 h (100 = growth as untreated, 0 = no growth, -100 = all killed)
The subject of one test is SK-MEL-2 melanoma. The settings on record: 10 µM.
The test system of the next test is EKVX NSCLC. The conditions noted are these: 10 µM.
The test system of a further test is SN12C renal. The conditions noted are these: 10 µM.
Another test concerns UO-31 renal. The conditions noted are these: 10 µM.
In a further test the test system is TK-10 renal. The settings on record: 10 µM unless noted.
The test system of another test is ACHN renal. The settings on record: 10 µM.
The next test relates to CAKI-1 renal. The conditions noted are these: 10 µM.
A further test has as its system A498 renal. The settings on record: 10 µM.
For a further test, the system named is CCRF-CEM leukemia. The settings on record: 10 µM.
The next test concerns MOLT-4 leukemia. The settings on record: 10 µM.
A further test concerns SR leukemia. The settings on record: 10 µM.
The subject of another test is RPMI-8226 leukemia. The conditions noted are these: 10 µM.
Another test concerns OVCAR-8 ovarian. The settings on record: 10 µM.
In a further test the test system is OVCAR-5 ovarian. The conditions noted are these: 10 µM.
For another test, the system named is OVCAR-4 ovarian. The settings on record: 10 µM.
In the next test the test system is SK-OV-3 ovarian. The conditions noted are these: 10 µM.
The subject of a further test is IGROV1 ovarian. The conditions noted are these: 10 µM.
The test system of a further test is OVCAR-3 ovarian. The conditions noted are these: 10 µM.
The test system of another test is HS 578T breast. The settings on record: 10 µM.
For a further test, the system named is NCI/ADR-RES ovarian. The conditions noted are these: 10 µM.

About 83,000 compounds went through this panel and 20% of them were active in at least one assay; those are over-represented in the sample as a whole.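 Compound tested at a single concentration for 48 hours in 96-well plates; a percent growth value below 10 was scored as active.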 Values without a mark were called inactive. Activity calls are given as the source filed them.

Regarding `C[N+](C)(C)C(=O)c1ccccc1`, the growth in the test with SK-MEL-2 melanoma was 98.6%; with EKVX NSCLC, 108%; with SN12C renal it was 95.8%; with UO-31 renal, 85.9%; with TK-10 renal, 102%; with ACHN renal it was 107%. Further, the growth in the test with CAKI-1 renal was 99.9%; in the test on A498 renal, 98%; in the test with CCRF-CEM leukemia, 104%; in the test with MOLT-4 leukemia it was 103%; with SR leukemia it was 102%; in the test with RPMI-8226 leukemia, 111%. Moreover, the growth with OVCAR-8 ovarian was 113%; in the test with OVCAR-5 ovarian, 98.7%; with OVCAR-4 ovarian, 115%; with SK-OV-3 ovarian it was 104%; in the test with IGROV1 ovarian, 115%; with OVCAR-3 ovarian, 113%. In addition, the growth in the test with HS 578T breast is 118%; with NCI/ADR-RES ovarian, 113%.

On to `COc1cccc(Sc2ccc([N+](=O)[O-])c3no[n+]([O-])c23)c1`, for which the growth is 86.2% in the test on SK-MEL-2 melanoma; 91.9% in the test on EKVX NSCLC; 74.4% in the test with SN12C renal; -21.5% (active) with UO-31 renal; 60.3% with TK-10 renal; 9.88% (active) with ACHN renal. Moreover, the growth was 64.8% with CAKI-1 renal; 98% in the test on A498 renal; -19.5% (active) in the test on CCRF-CEM leukemia; 0.692% (active) in the test on MOLT-4 leukemia; 6.99% (active) with RPMI-8226 leukemia; 53% with OVCAR-8 ovarian. Moreover, the growth was 60.2% with OVCAR-5 ovarian; 67.5% with OVCAR-4 ovarian; 77.9% with SK-OV-3 ovarian; -61.9% (active) with OVCAR-3 ovarian; 67.9% in the test on HS 578T breast; 42.5% in the test on NCI/ADR-RES ovarian.

Turning to `CCOC(=O)CNN`, the growth with SK-MEL-2 melanoma was 113%; in the test on EKVX NSCLC it was 113%; in the test with SN12C renal, 101%; with UO-31 renal it was 91.4%; in the test with TK-10 renal, 102%; in the test on ACHN renal, 119%. Besides, the growth with CAKI-1 renal was 106%; with A498 renal, 79.6%; in the test with CCRF-CEM leukemia, 97.8%; with SR leukemia it was 106%; in the test with RPMI-8226 leukemia, 110%; in the test with OVCAR-8 ovarian, 96.1%. For the same molecule, the growth in the test on OVCAR-5 ovarian was 112%; in the test on OVCAR-4 ovarian, 106%; with SK-OV-3 ovarian, 108%; with IGROV1 ovarian, 112%; in the test on OVCAR-3 ovarian, 108%; in the test with HS 578T breast, 105%. Moreover, the growth in the test with NCI/ADR-RES ovarian was 112%.

As for `CC1CCC(C(=O)O)N1` (configuration not stated), the growth was 91.5% with SK-MEL-2 melanoma; 107% in the test with EKVX NSCLC; 92.7% with SN12C renal; 76.5% in the test with UO-31 renal; 101% in the test on TK-10 renal; 91.6% in the test on ACHN renal. In addition, the growth with CAKI-1 renal was 92.3%; in the test on A498 renal it was 84%; in the test with CCRF-CEM leukemia it was 101%; in the test with MOLT-4 leukemia it was 87.8%; with RPMI-8226 leukemia it was 105%; with OVCAR-8 ovarian, 112%. For the same molecule, the growth in the test on OVCAR-5 ovarian is 91.5%; in the test on SK-OV-3 ovarian, 94.2%; in the test with IGROV1 ovarian, 101%; in the test on OVCAR-3 ovarian, 109%; in the test with HS 578T breast it was 106%; in the test with NCI/ADR-RES ovarian it was 93%.

For `CSC[C@H](NC(=O)COc1cccc2cnccc12)C(=O)NC(Cc1ccccc1)C(O)C(=O)N1CSC[C@H]1C(=O)NC(C)(C)C` (some centres not stated), the growth was 113% in the test on SK-MEL-2 melanoma; 103% in the test on EKVX NSCLC; 102% in the test on SN12C renal; 94.4% with UO-31 renal; 139% in the test on TK-10 renal; 109% in the test with ACHN renal. Moreover, the growth was 95.5% in the test on CAKI-1 renal; 95.6% with A498 renal; 111% in the test on CCRF-CEM leukemia; 101% in the test with MOLT-4 leukemia; 84.5% in the test with SR leukemia; 102% in the test with RPMI-8226 leukemia. Moreover, the growth was 91.7% in the test on OVCAR-5 ovarian; 115% in the test with SK-OV-3 ovarian; 101% in the test with OVCAR-3 ovarian; 86.8% in the test with HS 578T breast; 106% in the test with NCI/ADR-RES ovarian.

Regarding `S=C(Nc1ccccc1)N1CCCCC1`, the growth in the test with SK-MEL-2 melanoma was 98%; with EKVX NSCLC it was 105%; with SN12C renal it was 102%; with UO-31 renal it was 88.4%; with TK-10 renal it was 109%; in the test with ACHN renal, 94.5%. Further, the growth was 94.6% with CAKI-1 renal; 77.6% in the test with A498 renal; 102% with CCRF-CEM leukemia; 98% with MOLT-4 leukemia; 105% in the test on SR leukemia; 99.4% with OVCAR-8 ovarian. Also, the growth is 90.1% in the test with OVCAR-5 ovarian; 111% in the test with OVCAR-4 ovarian; 107% in the test on SK-OV-3 ovarian; 100% with IGROV1 ovarian; 110% in the test with OVCAR-3 ovarian; 102% in the test on HS 578T breast. Besides, the growth with NCI/ADR-RES ovarian was 107%.

As for `O=S(=O)(O)c1ccc(Cl)c(Cl)c1`, the growth in the test on SK-MEL-2 melanoma is 103%; in the test with EKVX NSCLC, 91.4%; with SN12C renal, 97.9%; in the test with UO-31 renal it was 79.4%; in the test on TK-10 renal, 100%; with ACHN renal, 97.3%. Further, the growth with CAKI-1 renal was 84.8%; in the test on A498 renal, 99.4%; in the test with CCRF-CEM leukemia, 103%; in the test on MOLT-4 leukemia it was 109%; in the test with SR leukemia it was 99.8%; with OVCAR-8 ovarian, 114%. The growth with OVCAR-5 ovarian is 112%; in the test on OVCAR-4 ovarian it was 106%; with SK-OV-3 ovarian, 103%; in the test on IGROV1 ovarian, 122%; with OVCAR-3 ovarian, 123%; with HS 578T breast, 120%. For the same molecule, in the test with NCI/ADR-RES ovarian, the growth is 106%.

Consider `CCOC(=O)c1ccc(Nc2sc(C(=O)c3cccc([N+](=O)[O-])c3)c(N)c2C#N)cc1`, for which the growth with SK-MEL-2 melanoma is 33%; in the test with EKVX NSCLC it was 62.1%; with SN12C renal it was 52.9%; in the test on UO-31 renal it was 31.1%; in the test on TK-10 renal, 74.1%; with ACHN renal, 41.3%. Besides, the growth was -17.8% (active) with CAKI-1 renal; 38.4% in the test on A498 renal; 5.1% (active) with CCRF-CEM leukemia; 23.6% with MOLT-4 leukemia; -28.3% (active) in the test with SR leukemia; 35.7% with OVCAR-8 ovarian. Also, the growth in the test on OVCAR-5 ovarian was 38.1%; in the test on OVCAR-4 ovarian, 33.1%; in the test on SK-OV-3 ovarian, 27.6%; with IGROV1 ovarian, -6.69% (active); with OVCAR-3 ovarian, -44.8% (active); in the test on HS 578T breast, 15.5%. For the same molecule, the growth in the test on NCI/ADR-RES ovarian was 26.8%.

With `O/N=C/c1ccc(O)cc1O`, the growth in the test on SK-MEL-2 melanoma is 92.9%; with EKVX NSCLC, 102%; with SN12C renal it was 98%; in the test on UO-31 renal, 99%; in the test on TK-10 renal, 102%; with ACHN renal, 95.9%. The growth in the test on CAKI-1 renal is 101%; with A498 renal it was 85.9%; in the test on CCRF-CEM leukemia, 86.5%; with MOLT-4 leukemia, 102%; in the test on SR leukemia, 110%; in the test on OVCAR-8 ovarian it was 94.1%. Moreover, the growth was 94.7% in the test on OVCAR-5 ovarian; 109% with OVCAR-4 ovarian; 103% in the test on SK-OV-3 ovarian; 117% in the test with IGROV1 ovarian; 112% in the test with OVCAR-3 ovarian; 104% in the test on NCI/ADR-RES ovarian.

For the origin of these results see PubChem BioAssay (NCI).
